DAX1 inh-1 – DAX1 (NR0B1) inhibitors on StAR promoter, primary screen, cell-based, luminescence, SF-1 (NR5A1), full-length DAX-1 | HEK293T StAR-luciferase reporter, SF-1/DAX-1 repression relief | inhibition, % at 6.8 µM | 370,000 tested, 1.1% active;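 active means inhibition above the mean over all tested compounds plus 3 SD, cut at about 3.6% in these data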;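 further: 0% = DAX-1 cells with DMSO and 100% = cells lacking DAX-1 with DMSO; higher inhibition means more luminescence from relief of DAX-1 repression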
AHR act – AHR activators, primary screen, cell-based, luminescence, luciferase reporter, human; Aryl hydrocarbon receptor (Homo sapiens), P35869; AHR-responsive luciferase reporter cells; activation, % at 5 µM; 320,000 tested, 2.5% active; AID 2796, 2010; in the data active means activation above about 47%;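 further: 0% = vehicle wells and 100% = reference agonist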
Target sequence (P35869 whole entry, looked up): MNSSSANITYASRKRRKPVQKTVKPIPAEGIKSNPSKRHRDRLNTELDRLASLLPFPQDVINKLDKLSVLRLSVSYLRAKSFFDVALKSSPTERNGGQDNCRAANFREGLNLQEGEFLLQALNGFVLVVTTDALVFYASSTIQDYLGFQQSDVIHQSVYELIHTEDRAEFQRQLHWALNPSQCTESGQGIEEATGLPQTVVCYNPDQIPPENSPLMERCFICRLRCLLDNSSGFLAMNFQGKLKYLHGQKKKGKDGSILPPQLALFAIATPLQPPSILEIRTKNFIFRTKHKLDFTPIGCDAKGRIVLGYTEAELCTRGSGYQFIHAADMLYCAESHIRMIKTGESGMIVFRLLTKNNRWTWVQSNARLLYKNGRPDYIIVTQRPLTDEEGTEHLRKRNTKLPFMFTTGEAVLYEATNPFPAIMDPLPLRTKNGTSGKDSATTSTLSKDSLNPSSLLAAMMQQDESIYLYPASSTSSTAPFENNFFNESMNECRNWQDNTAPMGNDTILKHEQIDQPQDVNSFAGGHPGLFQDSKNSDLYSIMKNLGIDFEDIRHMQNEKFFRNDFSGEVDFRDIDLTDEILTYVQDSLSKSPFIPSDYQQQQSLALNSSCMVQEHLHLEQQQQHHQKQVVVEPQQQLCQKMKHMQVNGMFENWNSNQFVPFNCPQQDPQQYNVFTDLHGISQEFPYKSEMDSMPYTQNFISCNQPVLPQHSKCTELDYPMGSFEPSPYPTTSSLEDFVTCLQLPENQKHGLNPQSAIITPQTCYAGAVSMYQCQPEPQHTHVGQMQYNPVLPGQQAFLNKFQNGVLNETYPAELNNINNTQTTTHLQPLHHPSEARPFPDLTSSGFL
hcDAF-12 act – H. contortus DAF-12 nuclear receptor activators, primary screen, cell-based, luminescence, HEK293, lit1-tk-luc reporter. HEK293 hcDAF-12 lit1-tk-luc reporter; 0% DMSO, 100% Δ7-dafachronic acid. activation, % at 6.8 µM. 370,000 tested, 1.4% active. AID 652067, 2013;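 active means activation above the mean of all tested compounds plus 3 SD, cut at about 5.5% in these data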;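 further: 100% = response to 3 µM Δ7-dafachronic acid high control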
hgDAF-12 ag – H. glycines DAF-12 receptor agonists, primary screen, cell-based, luminescence, HEK293, GAL4 fusion, UAS-luciferase; 370,000 tested, 1.8% active; HEK293 GAL4-hgDAF12 UAS-luciferase reporter, agonist luminescence; normalized to butyrate control; activation, % at 6.8 µM;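 active means activation above a cutoff set at the mean of all screened compounds plus 3 SD, cut at about 10% in these data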;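 further: 0% = DMSO wells and 100% = sodium butyrate wells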
DAX1 inh-2 – DAX1 (NR0B1) inhibitors, primary screen, cell-based, HEK293, Gal4-DAX1, luciferase luminescence | Nuclear receptor subfamily 0 group B member 1 (Homo sapiens), P51843 | HEK293 Gal4-DAX1 luciferase reporter | inhibition, % at 6.75 µM | 340,000 tested, 0.99% active;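 active means inhibition above the mean over all tested compounds plus 3 SD, cut at about 4.2% in these data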;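 further: 0% = DAX1-transfected cells with DMSO and 100% = empty-vector control cells with DMSO; inhibition shows as a rise in luminescence from relieved DAX1 repression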
ssDAF-12 act – S. stercoralis DAF-12 nuclear receptor activators, primary screen, cell-based, luminescence, HEK293, GRIP1 co-expression, lit1-tk-luc; Nuclear hormone receptor DAF-12 (Strongyloides stercoralis); HEK293 ssDAF-12/GRIP1 lit1-tk-luc reporter; % of 3 µM dafachronic acid response; activation, % at 6.8 µM; 370,000 tested, 1% active; AID 652126, 2013;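 active means activation above the mean over all tested compounds plus 3 SD, cut at about 0.9% in these data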;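 further: 0% = DMSO-only wells and 100% = 3 µM delta7-dafachronic acid wells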
LXR ag – LXR agonists, Gal4 luciferase reporter, confirmation, counter-screen for hcDAF-12 agonist project, cell-based, luminescence, HEK293, H. contortus campaign; shares compounds with hcDAF-12 act; HEK293 Gal4-LXR tk-luc reporter, 24 h; normalized: DMSO 0%, positive control 100%; activation, % at 6.8 µM; 3,400 tested, under 10 active; AID 743027, 2013;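 active means mean percent activation of the reporter above a cutoff set as the average over tested compounds plus their standard deviation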
hcDAF12 ag – H. contortus DAF-12 receptor agonists, confirmation, cell-based, luminescence, HEK293, lit1-tk-luc, triplicate | activation, % at 6.8 µM | shares compounds with hcDAF-12 act | AID 743032, 2013 | 3,400 tested, 61% active | HEK293 hcDAF-12 lit1-tk-luc reporter; % of Δ7-dafachronic acid response;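 active means mean activation across triplicate tests above the threshold derived from the earlier primary screen, cut at about 5.5% in these data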;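 further: 0% = DMSO only wells and 100% = 3 µM Δ7-dafachronic acid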
* marks the source's active call; other numbers are inactive results. Compounds with a hit are over-represented: about 5.7% of the library has one in this group of screens.

COc1ccc(Cl)cc1NC(=O)c1cc(C2CC2)on1 was read as hcDAF-12 act 7.6*, hgDAF-12 ag 3, ssDAF-12 act -1, LXR ag 0 and hcDAF12 ag 5.
CN1C(=O)C2(OCCCO2)c2ccccc21 was read as DAX1 inh-1 0, AHR act -1, hcDAF-12 act -1, hgDAF-12 ag 2, DAX1 inh-2 0 and ssDAF-12 act -1.
Screening Cc1ccc(NC2=Nc3ccccc3CS2)cc1 returned DAX1 inh-1 3, AHR act 10, hcDAF-12 act 15*, hgDAF-12 ag 19*, DAX1 inh-2 -1, ssDAF-12 act 1.6*, LXR ag 2 and hcDAF12 ag 14*.
`Cc1ccc(NC(=O)c2nsc(Cl)c2Cl)cc1` gave DAX1 inh-1 3, AHR act 69*, hcDAF-12 act 13*, hgDAF-12 ag 11*, DAX1 inh-2 5.8*, ssDAF-12 act 2.1*, LXR ag 2 and hcDAF12 ag 14*.
c1ccc2c(C3=NNC(=NC4CCCCC4)SC3)c[nH]c2c1 was read as DAX1 inh-1 0, AHR act 57*, hcDAF-12 act 9.3*, hgDAF-12 ag 3, DAX1 inh-2 -1, ssDAF-12 act 1.5*, LXR ag 0 and hcDAF12 ag 5.
CC(=O)c1ccc(NC(=S)NCCc2ccc(S(N)(=O)=O)cc2)cc1 was read as DAX1 inh-1 0, AHR act 0, hcDAF-12 act 2, hgDAF-12 ag 4, DAX1 inh-2 1 and ssDAF-12 act -2.
Screening COc1ccc(S[C@]2(C(=O)N3CCN(c4ncccn4)CC3)CC(=O)N(C(=O)CCc3ccccc3)[C@@H]2c2ccc(OC)cc2)cc1 returned DAX1 inh-1 -1, hcDAF-12 act 3, hgDAF-12 ag 1 and ssDAF-12 act -1.
For Brc1ccsc1-c1csc(-c2ccncc2)n1 the results were DAX1 inh-1 0, AHR act 8, hcDAF-12 act 2, hgDAF-12 ag 2, DAX1 inh-2 2 and ssDAF-12 act 0.
Screening O=C(/C=C/c1ccc(-c2ccccc2[N+](=O)[O-])o1)c1ccco1 returned DAX1 inh-1 0, AHR act 19, hcDAF-12 act 7.9*, hgDAF-12 ag 4, DAX1 inh-2 1, ssDAF-12 act 0, LXR ag 0 and hcDAF12 ag 2.
Screening Cn1c(C(=O)NCCCN2CCCCCC2)cc2c(=O)n(C)c3ccccc3c21 returned DAX1 inh-1 1, AHR act 5, hcDAF-12 act 0, hgDAF-12 ag 4, DAX1 inh-2 4 and ssDAF-12 act 0.
Cc1ccccc1C(=O)NC(=S)NCc1ccccc1 was read as DAX1 inh-1 0, AHR act 3, hcDAF-12 act 0, hgDAF-12 ag -1, DAX1 inh-2 2 and ssDAF-12 act -1.

Screening data as filed in PubChem BioAssay.
